HT1080 IDH1KD tx – HT-1080 IDH1 knockdown cell toxicity (counter line) | AID 686971 | 360,000 compounds, 2% hits | HT-1080 IDH1 knockdown viability, ATP luminescence, 48 h | Potency, µM (highest dose often 46.1 µM), actives largely listed as cytotoxic
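CellTiter-Glo luminescence after 48 h compound exposure at 37 degrees C of IDH1-knockdown HT-1080 cells in 5% FBS RPMI. %Activity scaled between DMSO wells and cell-free media wells, with curves fitted and assigned curve classes.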
TDP1 cell CPT – DT40-hTDP1 cell growth loss with CPT; chicken DT40 Tdp1-/-;hTDP1 cells + 20 nM CPT, ATP luminescence, 48 h; Potency, µM (top dose mostly 46.2 µM), actives largely listed as inhibitors; 420,000 compounds, 12% hits; AID 686979; also: nearly all actives have a fitted effect of over 55% in size
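Cell growth measured by CellTiter-Glo luminescence after a minimum 48 h, 37 C compound exposure with 20 nM CPT in Tdp1-knockout DT40 cells stably expressing hTDP1, seeded 400/well; qHTS titration format.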
TDP1 cell noCPT – qHTS for Inhibitors of human tyrosyl-DNA phosphodiesterase 1 (TDP1): qHTS in cells in absence of CPT. DT40 Tdp1-/- hTDP1 cells, no CPT, ATP luminescence, 48 h. Potency, µM (top dose mostly 46.2 µM), most hits filed as inhibitors. 420,000 compounds, 15% hits. AID 686978, 2013; also: nearly all actives have a fitted effect of over 55% in size
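Cells were dispensed at 400 per well, compounds added by pin tool, plates incubated ≥48 hr at 37 °C, then CellTiter-Glo added for 30 min at room temperature before luminescence reading. Line: DT40 Tdp1-/- complemented with hTDP1; camptothecin omitted.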
IL-1B inflam inh – inhibitors of inflammasome signaling (IL-1 beta secretion). THP-1 LPS/ATP IL-1B secretion, AlphaLISA, 16 h; active compounds read low. activity change, % at 57.5 µM. 360,000 compounds, 4.7% hits. AID 743279; in the data active = activity change below about -50%; inconclusive = mostly about -30% to -49%
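THP-1 cells pretreated 1 hr with compounds (up to 57.5 uM final), then stimulated with LPS (250 ng/mL final) plus ATP (1.25 mM final); secreted IL-1B measured by AlphaLISA after 16 hr, decreased signal indicating inhibition.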
HT1080NT lethal – kills 2HG-producing HT-1080-NT fibrosarcoma cells | HT-1080-NT fibrosarcoma viability, CellTiter-Glo ATP luminescence, 48 h | Potency, µM (top dose mostly 46.1 µM), actives largely listed as cytotoxic | 360,000 compounds, 1.6% hits | AID 686970;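 also: NT is the 2HG producing partner of a matched IDH1 knockdown line; nearly all actives have a fitted effect of over 55% in size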
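Compounds were tested in concentration-response format on HT-1080-NT cells for 48 hours at 37 degrees C. Cell viability came from CellTiter-Glo luminescence; curves were classified by r2, response magnitude and activity.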
ELG1 repair inh – blocks ELG1-dependent DNA repair in HEK293T cells; 330,000 compounds, 2.3% hits; Potency, µM (highest dose often 46.1 µM), actives largely listed as inhibitors; AID 504467; HEK293T ELG1-luciferase reporter, luminescence, 16 h; DNA damage induced by 5-fluorouridine; also: nearly all actives have a fitted effect of over 55% in size
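Step one: seed 2,000 cells per well. Step two: pin-transfer compound or DMSO alongside 5-fluorouridine. Step three: incubate 16 hr, 37 °C, 5% CO2. Step four: add ONE-Glo, wait 30 min, read luminescence.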
Of the large screens only hits and unclear results are named; the others gave an inactive call. Hits are enriched below; roughly 19% of the tested compounds scored in any of these assays. Unless noted, calls follow the shape of the dose curve; as a rule, active = well fitted curve in the direction sought with a large enough effect; inconclusive = small, poorly fitted or top-dose-only effect, or another doubt; inactive = no such curve, though single readings can be large; an effect the other way counts as inactive or inconclusive.

CCN(C(=O)COC(=O)c1ccc2ccccc2n1)c1c(N)n(Cc2ccccc2)c(=O)[nH]c1=O	ELG1 repair inh inconclusive
COc1ccc(OC)c(Nc2nc(-c3sc(N)nc3C)cs2)c1	TDP1 cell CPT inconclusive, TDP1 cell noCPT 26µM, IL-1B inflam inh inconclusive, HT1080NT lethal inconclusive, ELG1 repair inh 12µM
CN(C)CCNC(=O)/C(=C/c1ccc(-c2ccc(Cl)cc2)o1)NC(=O)c1ccccc1	TDP1 cell CPT inconclusive, TDP1 cell noCPT inconclusive, IL-1B inflam inh -93.1
Cc1ccc(S(=O)(=O)N2C[C@@H]3c4ccccc4N(S(=O)(=O)c4ccc(C)cc4)[C@@H]3[C@@H](C)C2CC(=O)c2ccccc2)cc1 (stereo partly drawn)	ELG1 repair inh inconclusive
Nc1nnc(CCS(=O)(=O)c2cc(Cl)ccc2Cl)s1	ELG1 repair inh inconclusive
Cc1ccc(NS(=O)(=O)Cc2ccccc2)cc1Cl	TDP1 cell noCPT inconclusive, IL-1B inflam inh -86.5
COc1ccc(Cl)cc1NS(=O)(=O)c1cccc(C(=O)NCCCN2CCOCC2)c1	none (no result: ELG1 repair inh)
Cc1nc(SCC(=O)Nc2nc3ccccc3s2)c(C#N)c(C)c1C	HT1080 IDH1KD tx inconclusive, TDP1 cell CPT inconclusive, TDP1 cell noCPT inconclusive, ELG1 repair inh 5.2µM
CCC(=O)c1ccc(NC(C)=O)cc1O	none
CCc1ccc(C(=O)NNc2ccc(C)c(Cl)c2)cc1	HT1080 IDH1KD tx inconclusive, TDP1 cell noCPT inconclusive, HT1080NT lethal inconclusive, ELG1 repair inh 18.3µM (no result: IL-1B inflam inh)
CCOc1ccc(CCNC(=O)CN2N=C(c3ccccc3)CCC2=O)cc1OCC	TDP1 cell noCPT inconclusive (no result: HT1080 IDH1KD tx, IL-1B inflam inh, HT1080NT lethal, ELG1 repair inh)
CCOc1cc(/C=N/NC(=O)CCCC(=O)NC2CCCCC2)ccc1O	none
CCC(=O)N1CCN(c2ccc(NC(=O)COc3ccc(C)cc3C)cc2)CC1	HT1080 IDH1KD tx inconclusive, TDP1 cell CPT inconclusive, TDP1 cell noCPT 18µM
CN(C)S(=O)(=O)N1CCC(Oc2cccc(C(=O)NC3CCOC3)c2)CC1 (stereo not drawn)	none
CCCCCC1CCC(c2ccc(/C(N)=N/O)cc2)CC1 (stereo not drawn)	TDP1 cell CPT 14.6µM, TDP1 cell noCPT 8.2µM, ELG1 repair inh inconclusive
CC(C)n1nc(C(=O)Nc2cccc(S(=O)(=O)N3CCCCC3)c2)c2ccccc2c1=O	TDP1 cell CPT 13µM, ELG1 repair inh inconclusive
Cc1c(NC(=S)N/N=C/c2ccc(N(C)C)cc2)c(=O)n(-c2ccccc2)n1C	TDP1 cell CPT 16µM, TDP1 cell noCPT inconclusive
CCc1nc2c(OCc3ccc(C(F)(F)F)cc3)cccn2c1N(C)C(=O)c1ccncc1	TDP1 cell CPT 16µM, TDP1 cell noCPT 16µM (no result: ELG1 repair inh)
CCc1nc2ccc(C(=O)NCCCn3ccnc3)cn2c1N(CC)CCN(C)C	none (no result: ELG1 repair inh)
Cn1c(=O)c2c(nc(SCCN3CCOCC3)n2Cc2cccc3ccccc23)n(C)c1=O	HT1080 IDH1KD tx inconclusive, TDP1 cell CPT 8.2µM, TDP1 cell noCPT 5.2µM, ELG1 repair inh inconclusive
Cc1cccnc1NC(=O)c1ccc(Cl)c(S(=O)(=O)N2CCCCC2)c1	none
CCOc1ccc(S(=O)(=O)Nc2ccccn2)c2ccccc12	none
CNC(=O)C1CCN(S(=O)(=O)c2c(C)noc2/C=C/c2ccc(C)cc2)CC1	TDP1 cell CPT inconclusive, TDP1 cell noCPT inconclusive
Cc1nc(SC(C)C(=O)Nc2ccccc2C)cc(-c2ccccc2)n1 (stereo not drawn)	TDP1 cell CPT 15µM, TDP1 cell noCPT 21µM (no result: HT1080 IDH1KD tx, IL-1B inflam inh, HT1080NT lethal, ELG1 repair inh)
COc1ccc(NC(=O)C2Cc3c(-c4cccc(NC(C)=O)c4)ccnc3O2)cn1 (stereo not drawn)	HT1080 IDH1KD tx inconclusive, TDP1 cell CPT 2.6µM, TDP1 cell noCPT 1.8µM, HT1080NT lethal inconclusive (no result: ELG1 repair inh)
CC(C)CNC(=S)N1CCC(C(=O)c2ccc3c(c2)OCCO3)CC1	TDP1 cell CPT inconclusive, TDP1 cell noCPT 23.1µM, ELG1 repair inh inconclusive

Source: PubChem BioAssay (National Center for Advancing Translational Sciences (NCATS))
